Reference: PubChem BioAssay AID652048 (National Center for Advancing Translational Sciences (NCATS), 2013)
Values joined by “and” are separate entries in the source; they are usually repeats but may differ in a detail not shown here. Equal entries are not always repeated. Screen size: about 410,000 compounds; about 2,400 (0.59%) were called active. The sample holds actives, similar compounds and a random draw of the others, so the mix is not that of the screen. Rule as the data show it: active = max activation above about 30%; inactive = the rest. Some compounds were tested as several samples or in several runs, with calls that do not always agree.

target: D(3) dopamine receptor (Homo sapiens) (UniProt P35462); test: qHTS of D3 Dopamine Receptor Agonist: qHTS; settings: D3R DiscoveRx beta-arrestin cells, luminescence, 90 min; stronger effect = higher value; also: 0% is about no effect
Sequence (P35462 whole entry, looked up): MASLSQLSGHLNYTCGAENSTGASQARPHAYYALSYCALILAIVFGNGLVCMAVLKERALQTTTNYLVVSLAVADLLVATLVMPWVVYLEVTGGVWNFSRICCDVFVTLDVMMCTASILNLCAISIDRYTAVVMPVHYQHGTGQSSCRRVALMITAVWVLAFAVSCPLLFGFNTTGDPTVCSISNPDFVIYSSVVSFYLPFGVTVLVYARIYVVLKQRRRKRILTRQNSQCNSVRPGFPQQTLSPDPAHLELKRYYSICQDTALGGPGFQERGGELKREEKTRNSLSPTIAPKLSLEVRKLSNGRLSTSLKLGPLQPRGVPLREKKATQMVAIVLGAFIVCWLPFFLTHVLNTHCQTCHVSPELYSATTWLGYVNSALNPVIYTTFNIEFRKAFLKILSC
Method in brief: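 Cells at 1500/well, incubated overnight, then treated with pinned compounds (dopamine as control) for 90 min at 37 degrees C. DiscoveRx reagent added for 30 - 60 minutes at room temperature; luminescence read.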

SMILES | max activation
N#Cc1ccc(-c2ccc(Cl)cc2)nc1Oc1ccc(F)cc1 | 34.7% (active)
CCc1ccc(CNCc2c(C(=O)O)n(Cc3ccc(F)cc3Cl)c3cc(OC)ccc23)cc1 | -22.5% (inactive)
Cc1ccc(CNC(=O)c2ccccc2CCc2ccccc2)cc1 | 31.4% (active)
CC(C)(C)OC(=O)N1CCC(c2c(C(=O)NCCc3ccsc3)cnn2-c2ccc(F)cc2F)CC1 | 6.51% (inactive)
COc1ccc(OC)c(-c2c(=O)n(OCc3ccccc3Br)c3ccccc3[n+]2[O-])c1 | -6.63% (inactive)
O=C(CCc1cn(Cc2ccc(F)cc2)c2ccccc12)NC1CCCCC1 | -6.69% (inactive)
Cc1ccc(S(=O)(=O)N2CCCc3cc(NS(=O)(=O)c4cc(C)ccc4C)ccc32)cc1 | 7.92% (inactive)
Cc1cccc2c(=O)cc(CSc3ccccc3NC(=O)C(C)C)[nH]c12 | 3.87% (inactive)
Cc1c(-c2nsc(NC(=O)c3cccc(Cl)c3)n2)nnn1-c1ccccc1C(F)(F)F | -0.907% (inactive)
Cc1ccc(OCC(=O)Nc2ccc(OCc3cc(=O)n4c(C)csc4n3)cc2)cc1C | 4.15% (inactive)
COc1cccc2cc(-c3nc(Cl)c4c5c(sc4n3)CC(C)CC5)c(=O)oc12 (centres undefined) | 8.91% (inactive)
COC(=O)c1ccccc1NC(=O)Cn1c(=O)n(-c2cccc(C(F)(F)F)c2)c(=O)c2c(C)c(C)sc21 | -14.9% (inactive)
CC1(C)[C@@H]2CC[C@@]1(C)[C@H](OC(=O)CSC#N)C2 | -0.173% (inactive)
COC(=O)c1c(-c2ccsc2)oc2ccc(-c3cc(OC)c(OC)c(OC)c3)cc12 | 45.2% (active)
CCN=C1S/C(=C\c2cc(Br)ccc2OCC(=O)OCC)C(=O)N1CC | 5.26% (inactive)
CCOc1ccc(NC(=O)CN2CCN(CC(=O)Nc3ccc(OC)cc3)CC2)cc1 | 10.4% (inactive) and 34.5% (active)
COc1cc2ccccc2cc1C(=O)Nc1ccc(NC(=O)c2cccs2)cc1 | 30% (active)
Cc1ccc(N(CC(=O)NCc2ccc(Cl)cc2)S(=O)(=O)N(C)C)cc1 | 1.16% (inactive)
Cc1ccc(NC(=O)c2oc3ccc(S(=O)(=O)N4CCCCC4)cc3c2C)cc1Cl | -12.7% (inactive)
Oc1c(C(c2ccccc2Cl)N2CCOCC2)sc2nc(-c3ccco3)nn12 (centres undefined) | -18% (inactive)
Cc1c(NS(=O)(=O)c2ccc(Cl)cc2)c(=O)n(-c2ccccc2)n1C | 0.215% (inactive)

SMILES | max activation
O=c1c(=O)n(Cc2c(F)cccc2Cl)ccn1Cc1ccccc1 | -9.07% (inactive)
COc1ccccc1/C=C/C1=NC(=C\N(C)C)/C(=O)O1 | -12.1% (inactive)
COc1cc(C(=O)N2CCN(C/C=C/c3ccccc3)CC2)cc(OC)c1C | 49.9% (active)
O=S(=O)(NCCS(=O)(=O)N1CCN(c2ccccc2)CC1)c1ccc(Cl)cc1 | 0.296% (inactive)
COc1cc(CN(C(=O)c2ccccc2Br)c2ccccn2)cc(OC)c1OC | -5.51% (inactive)
Cc1cc(C)c(-c2n[nH]c3c2C(c2ccccc2F)N(CCO)C3=O)c(O)c1 (centres undefined) | -0.594% (inactive)
CCCn1nc(C(=O)OCc2nc(N)nc(Nc3ccccc3C)n2)c2ccccc2c1=O | 31.8% (active)
CCOC(=O)Cc1cccc(-c2cc(CCCCCCc3ccc(O[C@H]4O[C@H](COC(C)=O)[C@@H](OC(C)=O)[C@H](OC(C)=O)[C@@H]4OC(C)=O)c(-c4cccc(CC(=O)OCC)c4)c3)ccc2O[C@H]2O[C@H](COC(C)=O)[C@@H](OC(C)=O)[C@H](OC(C)=O)[C@@H]2OC(C)=O)c1 | -9.52% (inactive)
COc1ccc(S(=O)(=O)NCc2cccn2Cc2cccc(C)c2)cc1Cl | -14.5% (inactive)
NC(=O)C1(N2CCCCC2)CCN(C(=S)Nc2ccc(Cl)cc2)CC1 | 32.5% (active)
Cc1nnc(C(=O)NC(C)(C)c2nc(C(=O)NCc3ccc(F)cc3)c(O)c(=O)n2C)o1 | 4.42% (inactive)
CC(C)(C)C1C/C(=C/c2ccco2)C(=O)/C(=C/c2ccco2)C1 (centres undefined) | -7.15% (inactive)
CCN1CCN(C(=O)c2ccc(CN(c3ccc(C)c(C)c3)S(C)(=O)=O)cc2)CC1 | -12.8% (inactive)
CCc1ccc(OCC(O)CN2CCN(CCO)CC2)cc1 (centres undefined) | -6.12% (inactive)
N[C@H]1CN(c2c(F)cc3c(=O)c(C(=O)O)cn(C4C[C@H]4F)c3c2Cl)CC12CC2 (some centres undefined) | -3.15% (inactive)
COc1ccc(-c2nc3cnccn3c2NC2CCCCC2)cc1-c1cccc(Cl)c1 | 7.25% (inactive) and 47.9% (active)
COc1ccc(OC)c(-c2csc(-c3c(N)c(C(=O)c4ccccc4)n4ccccc34)n2)c1 | -12% (inactive)
COc1ccc(CCNc2ncnc3c2cnn3-c2ccc(C)cc2)cc1 | 11.8% (inactive)
COCc1cccc(-c2csc(C(O)c3ccc(F)cc3)n2)c1 (centres undefined) | -13.4% (inactive)
C[C@H](NC(=O)c1nc[nH]c1C(=O)NCC(=O)OC(C)(C)C)C(=O)OCc1ccccc1 | 48.3% (active)
CN(Cc1ccccc1)C(=O)c1cc2c(=O)n(C)c3ccccc3c2s1 | -16.8% (inactive)

SMILES | max activation
Cc1cc(C)cc(C(=O)N(CCc2ccccc2)C2=CC3CCC(C2)N3C)c1 (centres undefined) | -13.4% (inactive)
COc1ccccc1CNCc1ccc(C(=O)O)s1 | 6.32% (inactive)
CO/N=C(/C(=O)N[C@@H]1C(=O)N2C(C(=O)O)=C(Cn3nnc(C)n3)CS[C@H]12)c1csc(N)n1 | -4.25% (inactive)
CSc1nc(-c2ccco2)nn1C(=O)c1ccccc1Cl | 32.7% (active)
COc1ccc(OC)c(-n2nnc(-c3nc(-c4cc(OC)c(OC)c(OC)c4)no3)c2C)c1 | 31.2% (active)
Cc1ccc(NC(=O)[C@H](Cc2ccccc2)NC(=O)CC[C@H]2O[C@@H](n3ccc(=O)[nH]c3=O)[C@H](O)[C@@H]2O)cc1C | 63.9% (active)
CCc1ccc(-n2nnc(-c3nc(-c4ccccc4)no3)c2C)cc1 | 6.45% (inactive)
CCC(=O)N1c2ccccc2CC1C(=O)N1CCN(c2ccccc2)CC1 (centres undefined) | 0.179% (inactive)
CCc1ccccc1NC(=O)CSc1nc(C)c(C(=O)Nc2ccccc2)c(-c2ccc(Cl)cc2)c1C#N | 3.31% (inactive)
Cc1ccnc(SCCn2c(Br)nc3c2c(=O)[nH]c(=O)n3C)n1 | 5.98% (inactive)
CC1CCN(C(=O)COC(=O)c2cc(=O)[nH]c3ccccc23)CC1 | -2.85% (inactive)
CCOc1ccc(CNC(=O)c2cc(=O)[nH]c3ccc(S(=O)(=O)N4CCCCC4)cc23)cc1 | 1.15% (inactive)
CCCCCCCCCCCCCCCCO | 11.6% (inactive)
Cc1ccc(C)c(S(=O)(=O)n2nc(C)c(S(=O)(=O)N3CCC(C)CC3)c2C)c1 | 3.28% (inactive)
COc1ccc(N(Cc2ccc(N(C)C)cc2)C(=O)c2ccc(S(C)(=O)=O)cc2)cc1 | -1.61% (inactive)
Cc1cc(/C=C2/SC(=O)N(CC(=O)OC(C)C)C2=O)c(C)n1C | 30.2% (active)
COc1ccc(C)cc1Nc1nc2ccccc2c2nnc(C)n12 | 8.25% (inactive)
CCc1ccc(-n2c(SCc3cc(=O)n4cc(Br)ccc4n3)nc3[nH]ncc3c2=O)cc1 | 18.2% (inactive)
O=C(CSc1nc2ccccc2c(=O)[nH]1)Nc1nc(-c2ccc(Br)cc2)cs1 | 37.7% (active)
CCOC(=O)[C@H](CCc1ccccc1)N[C@@H](C)C(=O)N1CC2(C[C@H]1C(=O)O)SCCS2 | -2.59% (inactive)
CCOC(=O)c1cc(OC(=O)c2ccccc2Cl)n(-c2ccccc2)n1 | -8.96% (inactive)

SMILES | max activation
CN[C@@H]1[C@@H](O)[C@@H](O[C@@H]2[C@H](O)[C@H](O[C@H]3OC(CN)=CC[C@H]3N)[C@@H](N)C[C@H]2N)OCC1(C)O (some centres undefined) | -3.05% (inactive)
COc1ccccc1N1CCN(c2ncnc3onc(-c4cccc(Cl)c4)c23)CC1 | 7.08% (inactive)
CN1CC[C@H](c2c(O)cc(O)c3c(=O)cc(-c4ccccc4Cl)oc23)[C@H](O)C1 | 6.48% (inactive)
CCC(=O)Nc1ccc2c(c1)nc(CCN1CCN(c3ccccn3)CC1)n2C | 38.1% (active)
CSc1ncnc2c1ncn2CCCNCc1ccco1 | -2.72% (inactive)
COc1ccc(-n2cnnc2SCC(=O)Nc2cccc(S(N)(=O)=O)c2)cc1 | 0.641% (inactive)
N#Cc1ccccc1Cn1cnc2nc3c(cc2c1=O)CCCC3 | -7.33% (inactive)
CCc1ccccc1NC(=O)CN(C)S(=O)(=O)c1ccc2c(c1)c(=O)n(C)c(=O)n2C | -4.93% (inactive)
Cc1cc(Cl)ccc1NC(=S)N1CCC(C(N)=O)(N2CCCCC2)CC1 | 5% (inactive)
NC(=O)C1CCN(C(=O)COc2ccc3c4c(c(=O)oc3c2)CCC4)CC1 | -9.64% (inactive)
COC(=O)c1cc(NC(=O)CCc2c(C)nc3c4c(C)cc(C)nc4nn3c2C)cc(C(=O)OC)c1 | -21.8% (inactive)
O=S(O)CNc1ccc(S(=O)(=O)c2ccc(NCS(=O)O)cc2)cc1 | -10.5% (inactive)
Cc1ccc(CSc2oc(-c3cccs3)nc2S(=O)(=O)c2ccc(C)cc2)cc1 | 6.03% (inactive)
O=C(CC[C@H]1O[C@@H](n2ccc(=O)[nH]c2=O)[C@H](O)[C@@H]1O)N[C@H](Cc1ccccc1)C(=O)NCc1ccco1 | 13.5% (inactive)
Cc1c(O)cc2c(c1C)O[C@](C)(CCC[C@H](C)CCC[C@H](C)CCCC(C)C)CC2 | 13.3% (inactive)
O=C(CSc1nnc(Cn2cnc3ccccc32)o1)c1ccccc1 | 2.49% (inactive)
CC(=O)Oc1ccccc1C(=O)Nc1ncc([N+](=O)[O-])s1 | 6.84% (inactive)
Nc1nc(/C(=C/CC(=O)O)C(=O)N[C@@H]2C(=O)N3C(C(=O)O)=CCS[C@H]23)cs1 | 4.45% (inactive)
Cc1cc(C)cc(NC(=O)CSc2nc(=O)n(CCN3CCOCC3)c3c2CCC3)c1 | 0.821% (inactive)
CCOC(=O)CSC1=C(C#N)C(c2sccc2C)CC(=O)N1 (centres undefined) | 31.9% (active)
O=C(Nc1cccc(C(F)(F)F)c1)c1cc(Br)cc(Br)c1O | 0.389% (inactive)
